The source of these data is PubChem BioAssay.

Assay [1] can be described thus: NFkB reporter suppression in cystic fibrosis bronchial cells – cell-based, uHTS hits, panel, cytotoxicity readout, dose response (AID 624344). The note with it: CF bronchial epithelial cells, PAF-induced NFkB reporter inhibition, with PAF, run 1; at 79 µM (top of the series) unless noted.
Experiment in assay [2]: as above
The note with it: CF bronchial epithelial cells, PAF-induced NFkB reporter inhibition, with PAF, run 2; at 79 µM (top of the series) unless noted.

`Cc1ccnc(NC(=O)Cc2ccc(-c3ccccc3)cc2)c1`: the inhibition (usually the change of the read-out against control, counted positive when it falls) in assay [1] is 111%; in assay [2], 105%.
The matching figures for `CCc1ccc(Nc2n[n+](-c3ccccc3)c(-c3c(Cl)cccc3Cl)s2)cc1`: 116% and 101%.
As to `COc1ccc(/C=N/NC(=O)c2[nH]c3ccc(Br)cc3c2-c2ccccc2)cc1`, the inhibition came to 88.4% in assay [1] and 71.3% in assay [2].
For `COc1ccc2nc(Nc3nc(CSc4nc5ccccc5[nH]4)cc(=O)[nH]3)nc(C)c2c1`, the inhibition in assay [1] worked out at 108%; in assay [2], 102%.
In the case of `Cc1nc([N+](=O)[O-])c(Sc2nc3ccccc3n2C)n1Cc1ccccc1`, the inhibition in assay [1] is 101%; in assay [2], 115%.
The matching figures for `COc1ccc(-c2cc(C(F)(F)F)nc(S(=O)(=O)CCCC(=O)Nc3cccnc3Cl)n2)cc1OC`: 99.5% and 99.1%.
`O=c1[nH]nc(Sc2ncnc3sccc23)n1CCc1ccccc1`: the inhibition in assay [1] amounted to 100%; in assay [2] it was 105%.
As to `COC(=O)c1ccc(-c2ccc(OC)c([C@H]3[C@H]4C=CC[C@@H](C)[C@@H]4C(=O)N3Cc3ccccc3)c2)cc1`, the inhibition in assay [1] came out at 111%; in assay [2] it was 80%.
Regarding `Cc1ccccc1C(=O)N1CCN(c2ccc(NC(=O)c3cccc(OC(C)C)c3)cc2)CC1`, the values for the inhibition in assay [1] and in assay [2] were 89.1% and 86.4%, respectively.
On to `CCOC(=O)c1[nH]c2c(c1C)C(=O)CC(c1ccco1)C2` (centres undefined), for which the values for the inhibition in assay [1] and in assay [2] were 40.8% and 98.7%, respectively.
Take `CCNC(=O)C1(C)CCCN(Cc2ccc(-c3ccccc3)o2)C1` (centres undefined): the inhibition in assay [1] turned out to be 94%; in assay [2], 74.8%.
Consider `C[C@@H]1CN([C@H](C)CO)C(=O)c2cc(NC(=O)Nc3ccc(C(F)(F)F)cc3)ccc2O[C@H]1CN(C)S(=O)(=O)c1ccc(Cl)cc1`, for which the inhibition in assay [1] amounted to 86.7%; in assay [2], 92.7%.
For the compound `COc1ccc(CN2C[C@H]3CCCN3c3cc(Br)ccc3S2(=O)=O)cc1`, the inhibition came to 74.6% in assay [1] and 92.2% in assay [2].
Regarding `CC(=O)c1c(O)cc(O)c(C(C)=O)c1O`, the inhibition in assay [1] was 110%; in assay [2], 101%.
As for `CCC1(O)CC2CN(CCc3c([nH]c4ccccc34)C(C(=O)OC)(c3cc4c(cc3OC)N(C=O)C3C(O)(C(=O)OC)C(OC(C)=O)C5(CC)C=CCN6CCC43C65)C2)C1` (centres undefined), the inhibition in assay [1] turned out to be 107%; in assay [2], 78.2%.
`COc1ccc(-c2cc(NC=O)c3ncc(-c4ccc(OC)c(OC)c4)n3c2)c(OC)c1`: the values for the inhibition in assay [1] and in assay [2] were 95.1% and 86.2%, respectively.
In the case of `COc1ccc(NC(=O)Nc2nnc(-c3ccncc3)s2)cc1`, the results for the inhibition in assay [1] and in assay [2] were 67.9% and 68.6%, respectively.
The matching figures for `COC(=O)c1c(C)n(-c2ccc(OC)cc2)c2ccc(O)cc12`: 103% and 94.9%.
As for `COc1cccc(/C=N/n2c(C3CCCCC3)n[nH]c2=S)c1`, the inhibition in assay [1] was 97.2%; in assay [2], 106%.
In the case of `C=C1C(=O)[C@]23C[C@H]1CC[C@H]2[C@]1(C)[C@@H](O)CC[C@@](C)(C(=O)O)[C@H]1C[C@@H]3O`, the inhibition was found to be 98.4% in assay [1] and 103% in assay [2].
With `CCCC1/C(=N/O)CC(c2ccccc2)NC1c1ccccc1` (centres undefined), the results for the inhibition in assay [1] and in assay [2] were 106% and 98.7%, respectively.
The matching figures for `COc1cc(/C=N/NC(=O)Nc2cccc3nsnc23)cc(OC)c1OC`: 89.7% and 82.7%.
The matching figures for `CCN(CC)CCN(C(=O)CCS(=O)(=O)c1ccccc1)c1nc2c(C)cc(C)cc2s1`: 106% and 115%.
The matching figures for `COc1ccc(-n2nnnc2S(=O)(=O)Cc2ccc(C(=O)O)cc2)cc1`: 74.7% and 102%.
Consider `O=[N+]([O-])c1ccc(NC(=S)NCCc2ccc(F)cc2)cc1`, for which the inhibition was determined as 115% in assay [1] and 105% in assay [2].
The matching figures for `Cc1cnc(NC(=O)CCCc2nc3ccccc3s2)s1`: 101% and 114%.
The matching figures for `c1cncc(CNc2ncnc3ccc(-c4ccoc4)cc23)c1`: 113% and 98.2%.
The matching figures for `CC(=O)c1ccc(-n2c(C)c(C(C)=O)c3cc(O)ccc32)cc1`: 56.2% and 74.6%.
In the case of `O=S(=O)(c1ccc(Br)cc1)c1cnc2ccccc2n1`, the inhibition in assay [1] was found to be 100%; in assay [2] it was 106%.
Regarding `COc1ccc(-c2cnc(N)nc2-c2ccc(OC)cc2O)cc1`, the inhibition in assay [1] worked out at 112%; in assay [2], 102%.
On to `O=c1c(O)c(-c2ccccc2)oc2cc(O)cc(O)c12`, for which the inhibition in assay [1] turned out to be 103%; in assay [2] it was 106%.
Take `CC(C)c1nc(Cl)c(C#N)c2c1CCCC2`: the inhibition worked out at 96.5% in assay [1] and 112% in assay [2].
Consider `NC(=S)N1OC[C@@H]2COc3ccc4ccccc4c3[C@@H]21`, for which the inhibition in assay [1] worked out at 114%; in assay [2], 105%.
Take `O=C(COc1ccc(Cl)cc1)Nc1ncc([N+](=O)[O-])s1`: the inhibition in assay [1] is 115%; in assay [2] it was 83.3%.
For `Nc1nc(N)nc(-c2cc([N+](=O)[O-])ccc2O)n1`, the values for the inhibition in assay [1] and in assay [2] were 76.3% and 66.7%, respectively.
For `CC(C)C[C@H]1CNC(=S)N1C[C@H]1CCCN1C[C@H](Cc1ccccc1)N1C[C@H](Cc2ccc(O)cc2)N(CC2CCCCCC2)C1=S`, the inhibition in assay [1] came to 103%; in assay [2], 112%.
Take `COc1ccc(CNc2nn3c(-c4cccc(C(=O)N(C)C)c4)cnc3s2)cc1`: the values for the inhibition in assay [1] and in assay [2] were 113% and 104%, respectively.
As for `O=C(CN1C(=O)CCC1=O)Nc1nc(-c2nc3ccccc3s2)cs1`, the inhibition was 84.7% in assay [1] and 85.9% in assay [2].
On to `COc1ccc(-c2ccccc2[C@H]2[C@@H]3C=CC[C@@H](C)[C@@H]3C(=O)N2Cc2ccccc2)cc1`, for which the results for the inhibition in assay [1] and in assay [2] were 102% and 108%, respectively.
For `C=C1C(=O)O[C@@H]2[C@H]1CC[C@H](C)[C@]1(O)CCC(=O)[C@@]21C`, the results for the inhibition in assay [1] and in assay [2] were 101% and 108%, respectively.
Consider `O=C(CCS(=O)(=O)c1ccccc1)N(CCCN1CCOCC1)c1nc2c(F)cccc2s1`, for which the values for the inhibition in assay [1] and in assay [2] were 97.5% and 95.9%, respectively.
On to `CC(C)c1ccccc1NC(=O)COC(=O)c1c2c(nc3ccccc13)CCN(Cc1ccccc1)C2`, for which the figures for the inhibition in assay [1] and in assay [2] were 76.4% and 90.6%, respectively.
